# Assay outcomes: PubChem BioAssay, Sanford-Burnham Center for Chemical Genomics
# tim23-1 inh = growth inhibitors of tim23-1 mutant yeast, primary screen, luminescence, uHTS; S. cerevisiae tim23-1 growth, BacTiter-Glo luminescence, 24 h; inhibition, % at 20 µM; 1.3% of 330,000 active; AID 463212, 2010;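 active = growth inhibition of the mutant yeast at or above 50%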;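 also: temperature-sensitive mutant grown at 25 °C; plate controls were DMSO-treated mutant yeast for no effect and medium wells lacking yeast for full effect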
# NLRP3 yeast inh = NALP3 inflammasome inhibitors in reconstituted yeast, primary screen, luminescence, uHTS | Yeast reconstituted NLRP3/ASC/caspase-1, beta-gal luminescence, 24 h | inhibition, % at 10 µM | 0.39% of 330,000 active | AID 2825, 2010;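 active = inhibition of 50% or more; inactive = inhibition below 50%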;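 also: plate controls were induced DMSO wells for no effect and uninduced yeast grown without galactose for full effect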
# TIM10 inh = growth inhibitors of isogenic TIM10 control yeast, primary screen, counter-screen for tim10-1 yeast inhibitor project, luminescence, uHTS. S. cerevisiae TIM10 strain growth, BacTiter-Glo luminescence, 24 h. inhibition, % at 10 µM. 1.4% of 330,000 active. AID 463195, 2010;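 active = inhibition of 40% or more at the single tested concentration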;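 also: wild-type TIM10 isogenic control strain grown at permissive 25 °C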
# NALP1 yeast inh = NALP1 inflammasome inhibitors in reconstituted yeast, colorimetric, S. cerevisiae, triplicate retest; S. cerevisiae NALP1/ASC/caspase-1 growth, X-gal OD620, 72 h; 0.61% of 280,000 active; inhibition, % at 10 µM; in the data active = inhibition mostly above about 24%, no sharp cut-off; inactive = mostly below about 32%
# tim10-1 inh = growth inhibitors of tim10-1 mutant yeast, primary screen, luminescence, uHTS; 2.2% of 330,000 active; inhibition, % at 20 µM; S. cerevisiae tim10-1 ts strain growth, BacTiter-Glo, 24 h;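 active = inhibition of at least 40%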;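 also: mutant grown at 25 °C; 0% = DMSO wells with yeast and 100% = wells holding no yeast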
# Numbers without * were called inactive; . = not tested or not shown. This is a sample that favours compounds with a hit; in the whole collection about 4% have one here.
SMILES,tim23-1 inh,NLRP3 yeast inh,TIM10 inh,NALP1 yeast inh,tim10-1 inh
CC1CCCCC1NC(=O)COC(=O)c1ccc2ncsc2c1 (centres undefined),10.5,6.5,-13.4,.,-18.4
Cc1ccc(NC(=S)Nc2cc(C(=O)O)ccc2N2CC3CC(C2)c2cccc(=O)n2C3)cc1C (centres undefined),27.2,21.3,8.3,36.7*,7.1
COc1cc(CN2CCN(c3ncccn3)CC2)cc(OC)c1,5.1,21.8,-10.4,0.2,-21.9
CCN(Cc1ccc2c(c1)OCCO2)C(=O)CSc1nc(C)nc2sc(C)c(C)c12,33.3,10.3,-1.0,.,-1.6
COc1ccccc1NC(=S)N(CCCN1CCOCC1)Cc1cccs1,10.7,2.5,11.7,-1.2,9.9
COc1ccc(S(=O)(=O)N(CCCN2CCOCC2)Cc2cccc3ccccc23)cc1,6.2,-5.5,9.7,39.1*,23.1
CCOc1cc2c(cc1OCC)CN(C(=O)c1cccc(S(=O)(=O)N3CCCC3)c1)CC2,17.4,16.0,14.8,.,7.9
O=C1/C(=C/c2cccc([N+](=O)[O-])c2)CSc2ccc(Cl)cc21,15.0,-6.0,15.4,-20.2,15.3
N=c1c2c(ncn1Cc1ccco1)Oc1c(ccc3ccccc13)C2c1ccccc1 (centres undefined),26.1,20.6,18.3,62.8*,-9.1
CCc1ccc(NC(=O)COC(=O)CN2C(=O)COc3ccccc32)cc1,8.8,4.2,-5.3,40.8*,18.2
CC(=O)Nc1ccc(NC(=O)C(C)OC(=O)c2ccc3[nH]c(C)c(C)c3c2)cc1 (centres undefined),14.6,6.3,9.8,.,6.3
CC1(C)CC(=O)N(c2cccc(Cl)c2)C(=O)C1,3.0,15.9,-1.6,-0.7,4.9
CCOc1ccc(N(CC(=O)NCC2CCCO2)S(=O)(=O)c2ccc(SC)cc2)cc1 (centres undefined),21.7,2.8,2.4,34.2*,20.6
CN1CCN(Cc2nc3ccccc3c(=O)n2Cc2nc(-c3cccc([N+](=O)[O-])c3)cs2)CC1,13.6,8.0,14.2,34.2*,17.8
CN1CCC(NC(=O)c2cccc(Oc3ccccc3)c2)CC1,5.0,18.1,4.7,26.1,0.3
Cc1ccc(S(=O)(=O)N2[C@@H](c3ccc(C(C)C)cc3)C(C(=O)O)=C[C@H]2C(C)(C)C)cc1,18.8,0.3,10.0,.,16.4
C=CCn1c(NC(C)c2cc(Cl)ccc2O)nc2ccccc21 (centres undefined),22.1,18.2,22.0,47.2*,35.7
COCCCNCCOc1ccc(C(C)(C)c2ccccc2)cc1,-28.9,23.3,-37.4,46.2*,-57.7
COc1ccc(NC(=O)CS(=O)(=O)Cc2nc(-c3ccc(C)cc3)oc2C)cc1,-9.9,-2.8,-0.4,44.7*,1.4
O=C(O)C(Oc1ccc2c(c1)oc(=O)c1ccccc12)c1ccccc1 (centres undefined),-7.3,9.1,5.6,7.6,-4.9
CC1=NOC(=O)/C1=C\c1ccc(-c2ccc(Cl)c(C(=O)O)c2)o1,15.8,4.9,-9.8,11.7,7.0
CC(C)C[C@H](NC(=O)c1cc2cc(Cl)ccc2n1C)C(=O)N1CCC(C(=O)O)CC1,.,.,.,-5.2,.
COc1ccc(Cl)cc1C(=O)O/N=C(\N)c1ccccn1,36.9,21.2,25.8,9.3,16.0
CCn1cc(CN2CCC(C(=O)Nc3ccc(Oc4ccccc4)nc3)CC2)cn1,-10.7,5.0,-0.9,34.2*,-17.9
CCCOC(=O)c1ccc(NC(=O)Oc2ccccc2)cc1,-16.7,11.3,-16.7,22.3*,-17.8
SMILES,tim23-1 inh,NLRP3 yeast inh,TIM10 inh,NALP1 yeast inh,tim10-1 inh
CCOc1ccccc1NC(=S)NC(=O)C1CC1,49.6,8.7,19.6,26.2*,26.6
COc1cc(C(=O)NCCCNC(=O)c2cc(OC)c(OC)c(OC)c2)cc(OC)c1OC,-6.0,-10.0,-10.8,.,-21.1
Cc1cc(Br)c2[nH]cc(CCNC(=O)c3ccco3)c2c1,32.7,38.4,20.9,40.6*,32.7
Oc1c(Br)cc(Br)cc1/C=N/Nc1ccc(Cl)nn1,.,.,.,40.7*,.
CN(C)CCC(=O)c1ccc2c(c1)OCO2,9.9,-0.8,6.7,17.4,16.0
O=Nc1c2cc(-c3ccccc3)[nH]nc-2c2ccccc12,.,.,.,26.8,.
CCOC(=O)c1cnc2c(N=Nc3cccc(Cl)c3)c(N)nn2c1N,.,.,.,83.5*,.
O=C(Nc1ccc(N2CCN(C(=O)c3ccccc3)CC2)cc1)c1ccc(Br)o1,40.7,3.2,35.2,.,39.0
Cc1ccc(NC(=O)Cn2nnc(C(=O)Nc3ccc(F)c(Cl)c3)c2N)cc1,11.7,4.7,-7.7,37.0*,13.7
Cc1ccc(NC(=O)CN(C)C(=O)COc2cccc3cccnc23)cc1,5.2,5.2,5.1,63.8*,10.8
COc1ccc(-n2c(C)cc(C(=O)CCl)c2C)cc1,43.8,-55.3,3.1,42.2*,-42.0
